# PubChem BioAssay AID651602 (The Scripps Research Institute Molecular Screening Center, 2012)
# Hit rate of the full screen: of about 360,000 compounds, about 950 (0.26%) were called active. The list comes from a sample in which actives are over-represented; it also holds similar structures and randomly drawn compounds. A number with no mark means an inactive call. Cut-off read from the data, not from the text of the source: active = inhibition above about 11%; inactive = the rest.
# Test: growth loss of phage-infected E. coli, primary screen, RecBCD inhibitor project, absorbance, with phage, HTS (AID 651602)
# Conditions: at 11.9 µM, hits give high values
row,SMILES,inhibition
1,O=C(Nc1ccc(Br)cn1)c1ccc([N+](=O)[O-])o1,15.1% (active)
2,Nc1c(C(=O)Nc2ccc3c(c2)OCCO3)nnn1Cc1ccccc1,5.25%
3,Cc1cccc(-c2cnc(C(O)c3ccc4ccccc4c3)[nH]2)c1 (stereo not given),2.34%
4,CC(=NNC(N)=O)c1ccc(Cl)c(-n2cccc2)c1,5.68%
5,Cc1nc(NC(=O)C(C)(C)C)sc1[N+](=O)[O-],0.38%
6,Oc1cccc(/C=N/Nc2ccc(Cl)nn2)c1O,13.1% (active)
7,O=C1CCC(=O)N(O)CCCCCNC(=O)CCC(=O)N(O)CCCCCNC(=O)CCC(=O)N(O)CCCCCN1,23.5% (active)
8,O=C(Nc1ccc(C2CC2(Cl)Cl)cc1)c1cccc([N+](=O)[O-])c1 (stereo not given),1.49%
9,CCOc1ccc(N(CC(=O)NC2CCCCCC2)S(=O)(=O)c2c(C)[nH]c(=O)[nH]c2=O)cc1,80.4% (active)
10,CC1(C(=O)NS(=O)(=O)c2ccccc2)CCN1C(=O)Cc1ccc(-c2ccccc2)cc1 (stereo not given),-0.69%
11,O=C1[C@@H](c2ccccc2)[C@@H](c2ccccc2)N1c1ccccc1,1.64%
12,O=C1NC(=Nc2ccc(Cl)cc2)SC1Cc1cccc(Cl)c1Cl (stereo not given),3.76%
13,COC(=O)C1=C(C)N(Cc2ccccc2C(F)(F)F)C(=NCc2ccc(OC)cc2)NC1c1cccc(C(F)(F)F)c1 (stereo not given),5.38%
14,C[C@H](CO)N1C[C@H](C)[C@@H](CN(C)C(=O)Nc2ccccc2F)OCc2cn(nn2)CCCC1=O,0.72%
15,CN[C@H]1C[C@H]2c3[nH]c4c(-c5ccccc5)cccc4c3CCN2C(=O)[C@H]1[C@H](C)O,1.58%
16,COc1cccc(CNC(=O)[C@H]2CCCN2C(=O)[C@H]2CCCN2C(=O)c2cc(F)cc(F)c2)c1,0.85%
17,Cc1cn(C2C=CC(CO)O2)c(=O)[nH]c1=O (stereo not given),19.9% (active)
18,CCCCCCCCN1C(=O)[C@@H](CC(=O)NCCCC)C[C@@]2(C(=O)OC)C1=C[C@H](C(C)(C)C)O[C@@H]2C,3.8%
19,COc1ccccc1CCn1cnc(-c2ccccc2)c1C(C)C,1.47%
20,CCCCCCCCN1C(=O)[C@@H](CC(=O)N2CCN(C(=O)OCC)CC2)C[C@@]2(C(=O)OC)C1=C[C@H](C1CCCC1)O[C@@H]2C,0.85%
21,CC(=O)C1=C(C)N(Cc2ccccc2)C(=S)NC1c1cccc(Br)c1 (stereo not given),2.19%
22,Cc1sc2nc(CSCC(=O)Nc3c(Cl)cccc3Cl)[nH]c(=O)c2c1C,-1.33%
23,COc1ccc(N(CC(=O)NC2CCCCC2)S(=O)(=O)c2c(C)[nH]c(=O)[nH]c2=O)cc1,-1.14%
24,CC(C)CNc1cccc2c1S(=O)(=O)N[C@H](CC(C)C)CO2,2%

row,SMILES,inhibition
1,COC(=O)N/N=C/c1c[n+]([O-])c2ccccc2[n+]1[O-],37.5% (active)
2,Cc1ccc2nc(-c3ccc(CN4CCC(n5cc(-c6ccccc6)[nH]c5=O)CC4)cc3)c(-c3ccccc3)nc2c1,2.06%
3,O=C(Nc1ccc(Cl)c(Cl)c1)N1CC=C(c2ccccc2)CC1,3.32%
4,CCCCNc1cccc2c1S(=O)(=O)N[C@@H](C)CO2,2%
5,C=CCn1c(SCC(=O)Nc2ccc(NC(C)=O)cc2)nc2sc(C)c(C)c2c1=O,5%
6,CCn1cc(C(=O)NCCC(=O)NCCO)c(=O)c2cc3c(cc21)OCO3,0.08%
7,CC(NC(=S)Nc1ccccc1)C1COc2ccccc2O1 (stereo not given),4.25%
8,Oc1c(Cl)cc(Cl)c(Cl)c1Cc1c(O)c(Cl)cc(Cl)c1Cl,17.2% (active)
9,NC1=NC(=O)C(Cc2cccc(Cl)c2)S1 (stereo not given),2.84%
10,CCOC(=O)c1ccc(NC(=O)Cn2cnc3cc(C)c(C)cc32)cc1,18.8% (active)
11,CC(=O)c1c(C)n([O-])c2ccccc2[n+]1=O,25.5% (active)
12,O=S1(=O)c2ccc(Br)cc2-n2nncc2CN1Cc1cccc(Cl)c1,-0.4%
13,Cc1cccc(NC(=O)c2ccc([N+](=O)[O-])o2)c1,14.2% (active)
14,CC(C)(C)n1nc(C2CC2)c(Br)c1NC(=O)c1ccccc1F,3.69%
15,Cc1cc(NCCc2c[nH]c3ccccc23)ccc1Oc1cccnc1,1.27%
16,COC(=O)C1=C(C)N(Cc2ccccc2C(F)(F)F)C(=NCC2CC2)NC1c1cccc(Cl)c1 (stereo not given),0.63%
17,CCn1cc(C(=O)NCCO)c(=O)c2cc(F)c(N3CCN(C)CC3)cc21,92.5% (active)
18,Cc1ccc(NC(=O)CCC(=O)N/N=C/c2ccco2)c(C)c1,0%
19,C[C@@H]1CN([C@H](C)CO)C(=O)CCCn2cc(nn2)CO[C@H]1CN(C)C(=O)Nc1ccc(N2CCCCC2)cc1,1.36%
20,CC(C)CNc1cccc2c1S(=O)(=O)N[C@H](C)CO2,5.2%
21,CN(NS(=O)(=O)c1cccs1)c1ncc(C(F)(F)F)cc1Cl,1.24%
22,CCCCC(=O)NC(c1ccc(OC)c(OC)c1)c1ccc2cccnc2c1O (stereo not given),21.1% (active)
23,CC[C@H](NC(=O)[C@H](Cc1ccccc1)NC(=O)[C@H]1O[C@@H](n2cnc3c(=O)[nH]c(N)nc32)[C@H](O)[C@@H]1O)c1ccccc1,3.64%
24,CC1(C(=O)NS(=O)(=O)c2ccccc2)CCN1C(=O)c1ccccc1 (stereo not given),2.52%

row,SMILES,inhibition
1,Cc1cc2c(nc1C)CCCN2C,1.32%
2,CC(C)C[C@H](NC(=O)CC1CCCC1)C(=O)N1CCC[C@H]1C(=O)NCc1ccccc1,-1.58%
3,COC(=O)c1cc2c(c3c4ccccc4n(S(=O)(=O)c4cccc(C)c4)c13)C(=O)N(Cc1ccccc1)C2,5.66%
4,CC(=O)C1=C(C)N(Cc2ccc(Cl)cc2)C(=S)NC1c1ccc(F)cc1 (stereo not given),2.81%
5,Nc1[nH]c(C(=O)c2ccccc2)c(-c2ccc(Cl)cc2Cl)c1C(=O)c1ccccc1,3.17%
6,S=C(NCC1COc2ccccc2O1)Nc1ccc(Br)cc1 (stereo not given),11.1% (active)
7,Cc1cc(OC(=O)NCCc2ccc(F)cc2)ccc1F,1.19%
8,CC(=O)N(O)CCCCCNC(=O)CCC(=O)N(O)CCCCCNC(=O)CCC(=O)N(O)CCCCCNC(=O)CCC(=O)O,11.2% (active)
9,Cc1cn(C2OC[C@@H](O)[C@@H]2CO)c(=O)[nH]c1=O (stereo not given in full),0.95%
10,O=C(Nc1ccccc1)Nc1nnc(COc2ccccc2F)s1,0.84%
11,C[C@H](O)[C@@H]1C(=O)N2CCc3c([nH]c4c(-c5ccc6c(c5)OCO6)cccc34)[C@@H]2C[C@@H]1N(C)C(=O)c1ccco1,4.12%
12,COC(=O)C1=C(C(=O)OC)C2C=C(C(C)C)C1C(=O)C2(C)O (stereo not given),3.33%
13,Cc1noc(C)c1NC(=O)Nc1ccc2c(c1)C(=O)N([C@H](C)CO)C[C@H](C)[C@H](CN(C)Cc1ccncc1)OCCCC[C@@H](C)O2,2.8%
14,OC(c1ccccc1)(c1ccccc1)C1CCN(CCCOc2ccc(-c3ccsc3)cc2)CC1,-2.69%
15,CC(=O)c1ccc(S(=O)(=O)NCC2CCN(C(=O)C(=O)c3cccs3)CC2)cc1,2.71%
16,COc1ccccc1C(=O)N1O[C@]23C=C[C@]14C[C@@H](O)CC[C@]4(C)C2CC[C@]1(C)[C@@H]([C@H](C)/C=C/[C@H](C)C(C)C)CC[C@H]13 (stereo not given in full),3.99%
17,O=S1(=O)c2c(cccc2N2CCCCC2)O[C@H](COCc2ccccc2)CN1C1CC1,1.52%
18,O=C(NCc1ccccc1)[C@H]1CCCN1C(=O)[C@H]1CCCN1C(=O)c1cc(F)cc(F)c1,2.09%
19,O=S(=O)(c1cccs1)N1CCCc2nc(-c3ccc(Br)cc3)ccc21,3.49%
20,O=C(/C=C/c1ccc(Cl)cc1)Nc1ccc(Br)cn1,-0.92%
21,CC1CCCN(c2cccc3c2S(=O)(=O)N(Cc2ccc(F)cc2)[C@@H](C)[C@H](c2ccccc2)O3)C1 (stereo not given in full),1.59%
22,O=C(NCc1ccccc1)[C@H]1CCCN1C(=O)[C@@H]1CCCN1C(=O)c1ccc(Cl)cc1Cl,1.72%
